# Test results as given in PubChem BioAssay.
# Activity calls are given as the source filed them. No rule for the calls is given here.
# How the values were obtained:
# [1] = inhibition of Brca1/Bard1 split-luciferase complementation, confirmation, counter-screen for Mdm2/MdmX interaction inhibitor project, luminescence, single concentration (AID 504668); settings: Brca1/Bard1 bimolecular luciferase complementation counterscreen, at 8 µM, stronger effect = higher value
# PEG-3 [2] = target: PEG-3 (UniProt Q6IN02); assay: Peg3 promoter luciferase inhibitors, potency, dose response, cell-based, HeLa, CREF/GAPDH counter-screen panel (AID 624167); settings: CREF/GAPDH counter-screens; HeLa PEG-Prom luciferase reporter, overnight, run 1, dose range 1, at 100 µM (top of the series) unless noted
# PEG-3 [3] = target: PEG-3 (UniProt Q6IN02); assay: as above; settings: CREF/GAPDH counter-screens; HeLa PEG-Prom luciferase reporter, overnight, run 2, dose range 1, at 100 µM (top of the series) unless noted
# Rat fibroblasts (CREF) [4] = assay: as above; settings: CREF/GAPDH counter-screens; run 1, dose range 1, at 100 µM (top of the series)
# Rat fibroblasts (CREF) [5] = assay: as above; settings: CREF/GAPDH counter-screens; run 2, dose range 1, at 100 µM (top of the series)
# Chain of PEG-3 (Q6IN02 whole entry, looked up): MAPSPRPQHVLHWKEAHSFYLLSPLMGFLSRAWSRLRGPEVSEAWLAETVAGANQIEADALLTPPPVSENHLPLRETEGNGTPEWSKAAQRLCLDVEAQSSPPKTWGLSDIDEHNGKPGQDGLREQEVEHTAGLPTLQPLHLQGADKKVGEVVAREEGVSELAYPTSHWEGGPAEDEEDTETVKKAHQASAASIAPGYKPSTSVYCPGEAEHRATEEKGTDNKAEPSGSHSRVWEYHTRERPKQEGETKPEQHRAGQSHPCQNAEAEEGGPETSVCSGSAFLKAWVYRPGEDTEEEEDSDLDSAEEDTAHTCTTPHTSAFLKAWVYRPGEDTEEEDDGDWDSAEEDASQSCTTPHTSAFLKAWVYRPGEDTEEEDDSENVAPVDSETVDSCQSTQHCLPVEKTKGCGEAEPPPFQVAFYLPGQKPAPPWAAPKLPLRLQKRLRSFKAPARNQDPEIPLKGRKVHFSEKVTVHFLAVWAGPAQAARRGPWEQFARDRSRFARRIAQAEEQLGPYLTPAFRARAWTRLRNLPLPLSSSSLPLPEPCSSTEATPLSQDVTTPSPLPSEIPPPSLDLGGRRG
structure (smiles),measurement,setting,value
CCCC(=O)NC(NC(=S)Nc1ccc(N=Nc2ccccc2)cc1)C(Cl)(Cl)Cl (configuration not stated),inhibition,[1],32.4% (active)
O=C(CSc1nnnn1-c1ccccc1)Nc1nsc(-c2ccccc2)n1,inhibition,[1],27.7% (active)
O=C(Nc1ccc(Cl)cc1)Nc1ccc(Cl)c(Cl)c1,inhibition,[1],26.8% (active)
CCCCN(Cc1ccco1)C(=O)c1cc2c(=O)[nH]c3ccc(C)cc3c2s1,inhibition,[1],23.8% (active)
CCOC(=O)c1nc(NNC(=O)c2ccc([N+](=O)[O-])cc2)sc1C,inhibition,[1],27.4% (active)
COc1ccc(N=Nc2ccc(O)c3ncccc23)cc1,inhibition,[1],31.7% (active)
Oc1ccccc1C1CC(c2cccs2)=NC(c2ccc(Cl)cc2)N1 (configuration not stated),inhibition,[1],28.5% (active)
Clc1ccc(Cn2ncc3c(NCc4ccco4)ncnc32)c(Cl)c1,inhibition,[1],31.2% (active)
O=[N+]([O-])c1ccccc1C1Nc2cccc3cccc(c23)N1,inhibition,[1],26.9% (active)
CCN(CC)S(=O)(=O)c1cc(OC)ccc1N=Nc1ccc(O)c2ncccc12,inhibition,[1],35.8% (active)
CCOC(=O)N1C(=O)[C@@](c2ccc(Cl)cc2)(C(C)C)N1C(=O)OCC,inhibition,[1],33.2% (active)
O=C(/C=C/c1ccccc1)NC(NC(=S)Nc1ccc(Cl)cc1Cl)C(Cl)(Cl)Cl (configuration not stated),inhibition,[1],23.4% (active)
Cc1c(Cl)c([N+](=O)[O-])nn1Cc1ccc(C(=O)N/N=C\c2cc(Cl)ccc2O)o1,inhibition,[1],32.4% (active)
O=C(Nc1c2ccccc2nc2ccccc12)C(Cl)(Cl)Cl,inhibition,[1],33.7% (active)
Cc1ccc(/C=C2\SC(=S)N(CCCC(=O)N3CCOCC3)C2=O)cc1,inhibition,[1],30.5% (active)
CC[C@]1(C(=O)OC)[C@H]2C(=O)N(Cc3ccccc3)C(=O)[C@H]2[C@H]2CN=C(SCc3ccccc3)N21,inhibition,[1],35.8% (active)
O=C(CCc1ccccc1)N/N=C/c1cc(Br)ccc1O,inhibition,[1],26.9% (active)
Cc1ccc(-c2oc3ccccc3c(=O)c2O)cc1,inhibition,[1],24.8% (active)
CC(C)CC[n+]1ccccc1/C=C/c1ccc(N(C)C)cc1,inhibition,[1],26.6% (active)
Cc1ccc(-n2nc(C)c3c(C)c(CCC(=O)Nc4ccc(CN5CCCC5)cc4)c(C)nc32)cc1,inhibition,[1],25.5% (active)
CCC(C)n1c(=O)c(C(=O)Nc2ccccc2S(N)(=O)=O)c(O)c2ccccc21 (configuration not stated),inhibition,[1],30.8% (active)
COc1ccc([C@@H]2[C@@H]3C(=O)N(C(C)(C)C)C(=O)[C@@H]3[C@]3(Cc4ccccc4)C(=O)N(c4ccc(C(F)(F)F)cc4)C(=O)N23)cc1,inhibition,[1],27.8% (active)
C/C(=N\NC(=O)c1cc(-c2cccs2)nc2ccccc12)c1ccccn1,inhibition,[1],28.3% (active)
CCCOc1ccc(C(=O)C(CN2CCOCC2)c2ccccc2)cc1 (configuration not stated),inhibition,[1],25.6% (active)
CCN(CC)C(=O)N1c2ccccc2C=Cc2ccccc21,inhibition,[1],33.7% (active)
Cc1cc(C)nc(N/N=C/c2cc(Br)ccc2O)n1,inhibition,[1],26.2% (active)
Clc1ccc(C2=Nn3c(nnc3-c3n[nH]c4c3CCC4)SC2)cc1Cl,inhibition,[1],34% (active)
Cc1cccc(NC(c2ccc(C)s2)c2ccc3ccc(C)nc3c2O)n1 (configuration not stated),inhibition,[1],23.7% (active)
C/C(=N\NC(=O)COc1cccc(C)c1)c1ccc2ccccc2c1O,inhibition,[1],33.6% (active)
O=C(CCl)Nc1cccc(S(=O)(=O)N2CCCCCC2)c1,inhibition,[1],24% (active)
O=S(=O)(CCSc1nc2ccccc2o1)c1nc2ccccc2s1,inhibition,[1],35.6% (active)
O=C(C#Cc1ccccc1)Nc1cccc(F)c1,inhibition,[1],30.5% (active)
Cc1nc(/N=C(\N)NC(=O)NC2CCCCC2)nc2ccccc12,inhibition,[1],34.4% (active)
O=C(CCl)Nc1cccc(S(=O)(=O)NC2=NCCCCC2)c1,inhibition,[1],35.8% (active)
CCN1CCN(Cc2ccc(NC(=O)c3ccc(C)c(NC(=O)c4cccc(-c5cn[nH]c(=O)c5)c4)c3)cc2C(F)(F)F)CC1,inhibition,[1],32% (active)
O=C(c1ccco1)N1CCN(C(=O)C2CCCc3c2[nH]c2ccc(Cl)cc32)CC1 (configuration not stated),inhibition,[1],28.5% (active)
CC(=O)N1CCN(c2ccc(NC(=O)c3ccc([N+](=O)[O-])o3)cc2Cl)CC1,inhibition,[1],26.6% (active)
Cc1ccccc1-c1cc(C(=O)Nc2nc3c(s2)CCCC3)c2ccccc2n1,inhibition,[1],34.9% (active)
O=C(N/N=C(\Cc1ncc[nH]1)c1ccccc1)c1ccncc1,inhibition,[1],30.3% (active)
O=[N+]([O-])c1ccc2ncnc(Nc3ccc4c(c3)OCCO4)c2c1,inhibition,[1],29.6% (active)
COc1cc(/C=C/C(=O)N2CCC=CC2=O)cc(OC)c1OC,inhibition,[1],26.8% (active)
same,inhibition,PEG-3 [2],99.1%
same,inhibition,PEG-3 [3],96.1%
CC(C)c1ccc(-c2nc3ccccc3s2)cc1,inhibition,[1],35.8% (active)
same,inhibition,PEG-3 [2],99.1%
same,inhibition,PEG-3 [3],99.1%
CCCC(=O)NC(c1ccc(N(C)C)cc1)c1ccc2cccnc2c1O (configuration not stated),inhibition,[1],29.9% (active)
same,inhibition,PEG-3 [2],24.4%
same,inhibition,PEG-3 [3],"78.2% [run 2, dose range 1, at 50 µM]"
same,inhibition,Rat fibroblasts (CREF) [4],42.3%
same,inhibition,Rat fibroblasts (CREF) [5],43.5%
COc1cccc(/C=N/NC(=O)c2c(C)nc3ccc(Cl)cn23)c1O,inhibition,[1],34.5% (active)
same,inhibition,PEG-3 [2],59.6%
same,inhibition,PEG-3 [3],61.9%
same,inhibition,Rat fibroblasts (CREF) [4],44.7%
same,inhibition,Rat fibroblasts (CREF) [5],46.7%
O=C1/C(=C\c2cccc(O)c2O)SC(=S)N1Cc1ccccc1,inhibition,[1],34.2% (active)
same,inhibition,PEG-3 [2],99.6%
same,inhibition,PEG-3 [3],101%
COc1ccc(C(NC(=O)C(C)C)c2ccc3cccnc3c2O)cc1 (configuration not stated),inhibition,[1],28.9% (active)
same,inhibition,PEG-3 [2],67.9%
same,inhibition,PEG-3 [3],60.6%
same,inhibition,Rat fibroblasts (CREF) [4],75.6%
same,inhibition,Rat fibroblasts (CREF) [5],61.5%
Cc1cc(C(=O)COC(=O)C2=COCCO2)c(C)n1-c1ccccc1,inhibition,[1],31.6% (active)
same,inhibition,PEG-3 [2],101%
same,inhibition,PEG-3 [3],101%
C=CCn1c(COc2ccccc2)nnc1SC(C)C(=O)N/N=C/c1cc(Cl)ccc1O (configuration not stated),inhibition,[1],30.6% (active)
same,inhibition,PEG-3 [2],64%
same,inhibition,PEG-3 [3],86%
same,inhibition,Rat fibroblasts (CREF) [4],37.9%
same,inhibition,Rat fibroblasts (CREF) [5],43.9%
O=C(CCn1cnc(-c2ccccc2)c1-c1ccccc1)N/N=C/c1ccccc1O,inhibition,[1],25.7% (active)
same,inhibition,PEG-3 [2],100%
same,inhibition,PEG-3 [3],101%
same,inhibition,Rat fibroblasts (CREF) [4],86.7%
same,inhibition,Rat fibroblasts (CREF) [5],94.1%
Nc1nonc1-n1nnc(C(=O)N/N=C/c2cc(Br)ccc2O)c1CNc1ccccc1,inhibition,[1],30.5% (active)
same,inhibition,PEG-3 [2],89.3%
same,inhibition,PEG-3 [3],81.9%
same,inhibition,Rat fibroblasts (CREF) [4],54.5%
same,inhibition,Rat fibroblasts (CREF) [5],59.3%
